Mcl1 Bid PPI: Mcl-1/Bid interaction inhibition | Q07820 | TR-FRET Mcl-1/Bid-Dy647 peptide binding, 1536-well | inhibition, % at 21.7 µM | 220,000 tested, 0.97% active;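 active means compounds that cut the binding signal by more than half at the single screening dose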;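 further: His-tagged Mcl-1 with europium anti-His antibody binding Bid BH3 peptide; 0% = Mcl-1 plus peptide wells and 100% = peptide-only wells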
eIF4E-4G inh: inhibitors of eIF4E and eIF4G interaction in translation initiation; P63073+Q04637; TR-FRET eIF4E-eIF4GI(517-606) binding, 2 h; inhibition, % at 21.7 µM; 220,000 tested, 0.37% active;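 further: 0% = full FRET control wells and 100% = background wells lacking eIF4GI fragment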
NCF1 inh: inhibitors of human p47phox binding; P14598; AID 1274; 220,000 tested, 0.53% active; inhibition, % at 24.7 µM; p47phox/p22phox peptide binding, fluorescence polarization, 2 h;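 further: 0% = p47phox with labelled peptide and 100% = labelled peptide alone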
Target sequence (P14598 whole entry, looked up): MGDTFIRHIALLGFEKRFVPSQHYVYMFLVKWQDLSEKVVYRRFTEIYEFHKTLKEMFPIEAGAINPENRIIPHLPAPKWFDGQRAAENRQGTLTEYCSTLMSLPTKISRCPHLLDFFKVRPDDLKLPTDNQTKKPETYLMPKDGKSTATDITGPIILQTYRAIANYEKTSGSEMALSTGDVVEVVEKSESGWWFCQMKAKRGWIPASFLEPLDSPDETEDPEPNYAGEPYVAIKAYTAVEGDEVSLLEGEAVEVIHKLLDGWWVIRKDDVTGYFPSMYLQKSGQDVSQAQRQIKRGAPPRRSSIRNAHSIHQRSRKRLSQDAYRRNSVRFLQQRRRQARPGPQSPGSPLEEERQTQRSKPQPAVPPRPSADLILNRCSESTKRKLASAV
Mcl1 Noxa PPI: disrupts binding of human Mcl-1 to Noxa peptide | AID 1022 | 220,000 tested, 1.5% active | Q07820 | TR-FRET Mcl-1/Noxa peptide binding, 2 h | inhibition, % at 21.7 µM;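 active means compounds that cut the protein-peptide binding signal by more than 50% relative to plate controls in a single-dose test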;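 further: His-tagged Mcl-1 with rhodamine Noxa BH3 peptide and terbium anti-His antibody; 0% = Mcl-1 plus Noxa peptide wells and 100% = peptide-only wells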
14-3-3 Bad PPI: disrupts binding of bovine 14-3-3 zeta to phospho-Bad peptide; inhibition, % at 21.7 µM; TR-FRET 14-3-3zeta/Dy647-pBad peptide displacement, 1 h; P63103; 220,000 tested, 0.71% active; AID 781;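 active means inhibition above about 70%, limit read from the data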;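 further: 0% = full 14-3-3 plus peptide FRET controls and 100% = background without 14-3-3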
Mcl-1 Bim block: human Bim-Mcl-1 interaction inhibition; Q07820; Bead-based flow cytometry, Bim peptide-Mcl-1 binding; inhibition, % at 10 µM; 190,000 tested, 0.1% active; in the data active means inhibition above about 40%;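 further: 0% = no compound tracer wells and 100% = peptide blocker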
An asterisk follows results filed as active; / = not tested or not shown. This is a sample that favours compounds with a hit; in the whole collection about 3.3% have one here.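 How the source made its calls, unless noted: active means inhibition above about 30% (limit read from the data); inactive means the rest.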

SMILES	Mcl1 Bid PPI	eIF4E-4G inh	NCF1 inh	Mcl1 Noxa PPI	14-3-3 Bad PPI	Mcl-1 Bim block
O=[N+]([O-])c1ccc(O)c(/C=N/Nc2ccc(Cl)nn2)c1	-4	-8	-6	79*	-12	1
COc1cccc2cc(C(N)=O)/c(=N/NC(=O)COc3ccc(Cl)cc3)oc12	64*	3	25	4	31	-2
CCN1C(=O)/C(=C\N(C)C)S/C1=N\S(=O)(=O)c1ccccc1	-18	-4	-11	12	92*	4
Cc1nn(-c2ccccc2)c2sc(C(=O)O)cc12	9	7	-3	2	23	0
Cc1onc(-c2c(Cl)cccc2Cl)c1NC(=O)NC1CCSC1 (centres undefined)	-14	1	-12	3	-4	/
O=C(COC(=O)c1cc(-c2ccco2)nc2ccccc12)NCc1ccccc1	-6	-1	-6	37	-4	0
CCc1nn2c(=O)cc(COc3ccc(/C=C4\C(=N)N5N=C(CC(C)C)SC5=NC4=O)cc3)nc2s1	-55	10	-23	27	6	/
COc1ccc(-n2c(=S)[nH]c3cc(C(=O)NCc4ccco4)ccc3c2=O)cc1OC	-30	2	4	23	6	0
COC(=O)c1ccc2c(=O)n(-c3ccccc3F)c(=S)[nH]c2c1	-27	-1	-3	12	-8	-1
COc1ccc(Cc2nnc(NC(=O)Cc3cccs3)s2)cc1OC	76*	37*	-46	96*	63	0
NC(=O)CC(NC(=O)c1ccc(Br)cc1)c1ccc(NCCc2ccc(F)cc2)c([N+](=O)[O-])c1 (centres undefined)	18	-2	13	12	13	/
Fc1ccc(C2CCCN2Cc2nc(Cc3ccccc3)no2)cc1 (centres undefined)	-15	60*	-6	-1	-9	-1
CCC1=NN2C(=N)/C(=C\c3cccn3-c3ccc(Cl)cc3)C(=O)N=C2S1	-25	1	-2	20	-2	0
O=C1c2ccccc2C(=O)C1Cc1cccc2ccccc12	89*	-2	3	42	14	0
Cc1ccc(Cn2nnc3c(=O)n(CC(=O)NCc4ccccc4)cnc32)cc1	-15	-4	-3	8	-1	1
CCOC(=O)N1CCN(Cc2ccccc2Cl)CC1	-13	-1	-3	1	75*	-1
CCOC(=O)CSc1nnc(CSc2nc3ccccc3s2)n1C	-2	8	2	4	9	-1
Cc1ccc(C(C)C)c(OCC(O)CN2CCN(CCO)CC2)c1 (centres undefined)	53*	4	-14	32	50	1
COc1ccccc1NC(=O)CCSc1nc(C)cc(C)n1	-2	4	0	19	-1	-5
O=C(/C=C/c1ccc2c(c1)OCO2)Nc1nc2ccc(F)cc2s1	61*	-2	-5	71*	27	/
COc1ccccc1N1CCN(CCCCOc2cccc3ccccc23)CC1	12	-1	-3	18	29	1
COc1ccc(-c2[nH]ncc2CNCCc2ncccc2C)cc1F	-31	1	4	4	-10	-1
S=c1[nH]nc(-c2ccco2)n1/N=C/c1ccccc1Cl	-36	-4	29	44	-6	-5
Cc1cc(N/N=C/c2ccc(O)cc2)nc(NS(=O)(=O)c2ccccc2)n1	-11	13	-4	53*	5	7
CC1=NOC(=O)/C1=C\c1ccc(-c2ccc(Br)cc2)o1	40	11	44*	66*	26	-3
SMILES	Mcl1 Bid PPI	eIF4E-4G inh	NCF1 inh	Mcl1 Noxa PPI	14-3-3 Bad PPI	Mcl-1 Bim block
O=C(COC(=O)CCc1nc2ccccc2s1)NCc1ccco1	-8	2	-6	5	-3	-1
O=C(Nc1ccc(OC(F)F)cc1)c1ncc(Cl)c(Cl)c1Cl	5	2	-10	0	98*	0
CSc1ccccc1NC(=O)CNCCCN1CCOCC1	89*	-1	2	39	38	/
CCOC(=O)C(=CNNc1ccccc1)C(=O)OCC	-17	1	-9	15	-7	/
OCCN1CCN(CCCN2c3ccccc3Sc3ccc(C(F)(F)F)cc32)CC1	36	7	3	50	18	-3
O=C(N/C(=C\c1ccccc1)C(=O)N1CCN(CCO)CC1)c1ccccc1	-34	14	-8	8	11	-2
C#CCOCCOCCOCCNc1nc(N2CCN(C(=O)C([C@@H](C)CC)n3cc(C(N)CC(C)C)nn3)CC2)nc(N2CCN(C(=O)[C@H](CCC(=O)O)n3cc(C(N)CC(C)C)nn3)CC2)n1 (some centres undefined)	3	0	/	-12	14	0
COc1ccc2c(c1)nc(SCC(=O)c1ccc(Br)s1)n2C	0	-4	-12	20	84*	-1
Cn1c(=O)c2c(-c3ccccc3)n(C3CCCCC3)cc2n(C)c1=O	-94	7	57*	-8	19	0
Cc1ccc(S(=O)(=O)NCC(=O)N(CC(=O)NCC2CCCO2)Cc2ccco2)cc1 (centres undefined)	-9	-2	-3	6	15	0
Cc1c(Br)c(=O)oc2c(Br)c(O)ccc12	-14	1	-4	16	1	-1
COC(=O)C1=C(C(=O)OC)[C@@H]2N(C)c3ccccc3[C@@]23C[C@@H](C(=O)OC)N(C(=O)c2ccc(Br)cc2)C3=N1	-42	-3	-2	-19	-3	/
CCOc1c(Cl)cc(CNc2ccc(S(N)(=O)=O)cc2)cc1OC	1	-2	6	15	1	0
C=CCn1c(CCCNC(=O)c2ccccc2OC)nc2ccccc21	-9	-6	5	-9	-6	4
CCOc1ccc(-c2ccc(/C=C3/C(=N)N4C(C)=CSC4=NC3=O)o2)c([N+](=O)[O-])c1	68*	14	22	66*	64	0
Cc1ccccc1CN1CCN(Cc2ccccc2C(F)(F)F)CC1	-7	-10	-27	5	75*	0
CCCCNC(=O)Cn1c2c(c(-c3ccccc3Cl)cc1=O)CCC2	-14	2	81*	11	-8	1
Cc1nc2c(sc3nc(N4CCOCC4)c4c(c32)CC(C)(C)OC4)c(-c2ccc(Cl)cc2)c1C(=O)O	-6	-16	-83	-32	-10	/
Brc1ccc(OCCCN2CCOCC2)cc1	65*	-3	-9	8	68	1
CCCN1C(=O)/C(=C/c2nc3ccccc3c(=O)[nH]2)c2ccccc21	42	3	23	44	6	-5
CCN(CC)C(=O)COC(=O)c1cc(-c2ccco2)nc2ccccc12	-40	34*	46*	90*	24	3
COc1ccc(-c2cc3cc(OC)c(OC)cc3c(C)n2)cc1C	5	-1	-8	10	1	/
CC1=CCC(C(=O)O)C(C(=O)Nc2ccc(-c3nc4ccc(C)cc4s3)cc2)C1 (centres undefined)	-16	80*	-15	24	17	/
CCOC(=O)N1CCC(NC(=O)c2ccc3c(c2)sc2nc(-c4cccc(OC)c4)cn23)CC1	-87	2	13	-2	75*	-14
Cc1ccc(/C=C2/SC(=O)NC2=S)o1	-55	6	25	77*	6	0

From PubChem BioAssay
